The target in test [1] is Calcium/calmodulin-dependent protein kinase type II subunit alpha (Homo sapiens) (UniProt Q9UQM7). To be noted: at 1 µM.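 Note: reported value is a mean percent inhibition of CAMK2A.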
The target of test [2] is Calcium/calmodulin-dependent protein kinase type II subunit delta (Homo sapiens) (UniProt Q13557). To be noted: at 0.1 µM.
Test [3] shares this target. To be noted: at 1 µM.
For test [4], the target named is T1, Calcium/calmodulin-dependent protein kinase type IV (Homo sapiens) (UniProt Q16566).
T1 sequence (whole entry): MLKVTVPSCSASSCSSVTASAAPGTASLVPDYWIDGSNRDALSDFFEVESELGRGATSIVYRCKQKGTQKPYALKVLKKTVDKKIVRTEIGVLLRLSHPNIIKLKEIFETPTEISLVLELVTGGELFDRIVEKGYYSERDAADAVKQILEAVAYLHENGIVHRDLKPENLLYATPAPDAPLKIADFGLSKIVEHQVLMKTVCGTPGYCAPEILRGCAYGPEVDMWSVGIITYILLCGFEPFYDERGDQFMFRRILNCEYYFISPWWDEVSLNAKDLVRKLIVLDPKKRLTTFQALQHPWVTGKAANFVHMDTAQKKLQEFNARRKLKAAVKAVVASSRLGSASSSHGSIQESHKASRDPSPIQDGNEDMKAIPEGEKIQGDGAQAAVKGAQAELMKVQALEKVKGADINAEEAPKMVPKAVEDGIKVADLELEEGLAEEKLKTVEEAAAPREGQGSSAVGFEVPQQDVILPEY
To be noted: at 0.1 µM.

The target of test [5] is T1, Calcium/calmodulin-dependent protein kinase type IV (Homo sapiens). Conditions: at 1 µM.
For test [6], the target named is T2, Serine/threonine-protein kinase Chk1 (Homo sapiens) (UniProt O14757).
T2 sequence (whole entry): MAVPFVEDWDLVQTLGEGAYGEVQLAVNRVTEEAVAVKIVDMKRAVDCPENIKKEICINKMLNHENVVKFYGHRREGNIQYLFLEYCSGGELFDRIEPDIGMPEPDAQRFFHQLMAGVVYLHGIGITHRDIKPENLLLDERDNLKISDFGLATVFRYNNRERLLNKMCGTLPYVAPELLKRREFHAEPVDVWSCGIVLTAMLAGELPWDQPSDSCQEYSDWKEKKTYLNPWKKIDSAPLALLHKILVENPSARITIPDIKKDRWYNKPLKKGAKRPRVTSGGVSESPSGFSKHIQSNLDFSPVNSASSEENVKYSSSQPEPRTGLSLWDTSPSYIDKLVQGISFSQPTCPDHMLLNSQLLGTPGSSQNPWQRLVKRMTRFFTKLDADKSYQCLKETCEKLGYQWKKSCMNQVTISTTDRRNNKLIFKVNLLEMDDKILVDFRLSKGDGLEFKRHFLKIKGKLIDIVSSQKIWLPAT
To be noted: at 0.1 µM.

The target of test [7] is T2, Serine/threonine-protein kinase Chk1 (Homo sapiens). Conditions: at 1 µM.
The target in test [8] is Serine/threonine-protein kinase Chk2 (Homo sapiens) (UniProt O96017). To be noted: at 0.1 µM.
Serine/threonine-protein kinase Chk2 (Homo sapiens), sequence (O96017 whole entry): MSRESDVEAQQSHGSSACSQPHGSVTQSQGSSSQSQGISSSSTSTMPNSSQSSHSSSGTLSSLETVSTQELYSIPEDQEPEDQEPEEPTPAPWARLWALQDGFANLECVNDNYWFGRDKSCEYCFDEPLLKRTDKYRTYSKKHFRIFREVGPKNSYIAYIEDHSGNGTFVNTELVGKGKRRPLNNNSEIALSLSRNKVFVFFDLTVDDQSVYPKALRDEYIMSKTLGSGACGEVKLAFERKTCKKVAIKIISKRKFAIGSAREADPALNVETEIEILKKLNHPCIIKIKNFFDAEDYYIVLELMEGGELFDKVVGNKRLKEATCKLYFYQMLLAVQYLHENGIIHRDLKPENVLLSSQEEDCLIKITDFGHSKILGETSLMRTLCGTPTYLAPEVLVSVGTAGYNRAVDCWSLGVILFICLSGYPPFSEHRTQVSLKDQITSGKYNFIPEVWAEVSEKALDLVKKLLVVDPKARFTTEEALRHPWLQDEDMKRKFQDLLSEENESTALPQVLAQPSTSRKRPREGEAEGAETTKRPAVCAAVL
Test [9] has the same target. To be noted: at 1 µM.
Test [10] deals with Death-associated protein kinase 1 (Homo sapiens) (UniProt P53355). To be noted: at 0.1 µM.
Death-associated protein kinase 1 (Homo sapiens), sequence (P53355 whole entry, looked up): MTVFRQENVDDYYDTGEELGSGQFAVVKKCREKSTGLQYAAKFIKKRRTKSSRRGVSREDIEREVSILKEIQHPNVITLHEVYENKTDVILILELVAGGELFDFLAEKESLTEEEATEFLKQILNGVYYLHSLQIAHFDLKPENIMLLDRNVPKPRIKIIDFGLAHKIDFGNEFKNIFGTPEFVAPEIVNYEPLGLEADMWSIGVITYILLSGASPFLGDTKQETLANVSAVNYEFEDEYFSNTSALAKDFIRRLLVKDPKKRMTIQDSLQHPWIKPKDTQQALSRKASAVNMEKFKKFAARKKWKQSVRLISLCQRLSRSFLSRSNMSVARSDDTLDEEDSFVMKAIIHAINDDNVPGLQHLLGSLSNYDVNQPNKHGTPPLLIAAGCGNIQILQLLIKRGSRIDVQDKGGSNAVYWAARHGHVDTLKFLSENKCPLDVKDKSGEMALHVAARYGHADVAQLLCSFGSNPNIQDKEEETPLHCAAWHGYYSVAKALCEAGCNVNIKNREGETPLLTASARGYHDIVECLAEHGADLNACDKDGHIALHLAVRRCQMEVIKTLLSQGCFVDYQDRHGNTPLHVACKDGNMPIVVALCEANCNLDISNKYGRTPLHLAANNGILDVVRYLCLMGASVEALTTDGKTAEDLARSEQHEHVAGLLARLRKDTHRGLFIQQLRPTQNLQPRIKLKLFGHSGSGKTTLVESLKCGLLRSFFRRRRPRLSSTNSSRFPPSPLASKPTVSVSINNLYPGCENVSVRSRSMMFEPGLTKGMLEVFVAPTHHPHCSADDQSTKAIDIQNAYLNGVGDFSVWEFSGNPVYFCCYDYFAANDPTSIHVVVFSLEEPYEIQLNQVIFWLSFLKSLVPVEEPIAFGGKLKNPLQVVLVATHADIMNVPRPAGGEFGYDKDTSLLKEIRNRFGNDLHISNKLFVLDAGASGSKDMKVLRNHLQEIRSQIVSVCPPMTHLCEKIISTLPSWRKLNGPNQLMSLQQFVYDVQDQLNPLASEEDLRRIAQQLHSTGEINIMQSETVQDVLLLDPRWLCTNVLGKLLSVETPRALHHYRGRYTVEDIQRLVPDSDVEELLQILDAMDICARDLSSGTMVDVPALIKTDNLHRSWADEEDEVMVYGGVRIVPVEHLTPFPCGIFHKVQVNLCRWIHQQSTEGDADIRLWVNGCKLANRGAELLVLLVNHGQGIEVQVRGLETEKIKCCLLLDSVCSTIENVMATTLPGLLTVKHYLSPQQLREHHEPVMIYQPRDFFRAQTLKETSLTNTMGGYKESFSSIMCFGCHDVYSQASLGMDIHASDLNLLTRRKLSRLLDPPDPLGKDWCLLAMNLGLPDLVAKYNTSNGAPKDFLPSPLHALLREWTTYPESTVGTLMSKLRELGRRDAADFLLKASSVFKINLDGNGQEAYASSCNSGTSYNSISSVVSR
The target is the same in test [11]. Conditions: at 1 µM.
The target of test [12] is T3, Serine/threonine-protein kinase DCLK2 (Homo sapiens) (UniProt Q8N568).
T3 sequence (whole entry): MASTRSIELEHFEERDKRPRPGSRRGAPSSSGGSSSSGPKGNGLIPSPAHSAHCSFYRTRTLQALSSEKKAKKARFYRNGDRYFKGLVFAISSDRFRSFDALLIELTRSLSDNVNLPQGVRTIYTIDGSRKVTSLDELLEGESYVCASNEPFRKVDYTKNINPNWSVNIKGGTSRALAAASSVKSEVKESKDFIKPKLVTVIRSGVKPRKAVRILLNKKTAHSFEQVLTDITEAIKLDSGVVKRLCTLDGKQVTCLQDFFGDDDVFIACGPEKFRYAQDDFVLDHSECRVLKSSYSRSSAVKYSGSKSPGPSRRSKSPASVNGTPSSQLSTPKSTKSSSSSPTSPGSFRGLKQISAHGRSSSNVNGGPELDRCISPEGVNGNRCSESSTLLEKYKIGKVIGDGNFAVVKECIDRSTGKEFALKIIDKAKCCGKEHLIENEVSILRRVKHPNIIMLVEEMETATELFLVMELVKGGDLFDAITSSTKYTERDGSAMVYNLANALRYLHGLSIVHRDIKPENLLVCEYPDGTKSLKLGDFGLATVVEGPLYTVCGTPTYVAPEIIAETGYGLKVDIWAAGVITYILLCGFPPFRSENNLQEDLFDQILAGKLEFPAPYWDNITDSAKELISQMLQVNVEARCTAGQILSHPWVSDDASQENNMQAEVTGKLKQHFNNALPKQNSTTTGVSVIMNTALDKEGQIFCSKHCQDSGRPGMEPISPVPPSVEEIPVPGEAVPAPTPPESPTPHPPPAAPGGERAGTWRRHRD
Conditions: at 0.1 µM.

Test [13] concerns the target T3, Serine/threonine-protein kinase DCLK2 (Homo sapiens). Conditions: at 1 µM.
For test [14], the target named is MAP kinase-activated protein kinase 2 (Homo sapiens) (UniProt P49137). To be noted: at 0.1 µM.
MAP kinase-activated protein kinase 2 (Homo sapiens), sequence (P49137 whole entry, looked up): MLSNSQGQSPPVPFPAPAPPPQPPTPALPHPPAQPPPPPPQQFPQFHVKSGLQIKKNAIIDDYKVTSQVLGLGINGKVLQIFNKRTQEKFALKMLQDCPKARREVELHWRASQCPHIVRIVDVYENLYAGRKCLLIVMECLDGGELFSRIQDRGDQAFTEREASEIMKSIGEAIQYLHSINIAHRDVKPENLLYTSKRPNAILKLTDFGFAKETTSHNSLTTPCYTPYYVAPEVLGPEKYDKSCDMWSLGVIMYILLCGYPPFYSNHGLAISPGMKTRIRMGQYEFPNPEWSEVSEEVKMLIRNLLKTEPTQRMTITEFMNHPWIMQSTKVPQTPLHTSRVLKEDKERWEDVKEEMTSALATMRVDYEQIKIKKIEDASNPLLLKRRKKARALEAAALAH
Test [15] shares this target. Conditions: at 1 µM.
The target in test [16] is MAP kinase-activated protein kinase 3 (Homo sapiens) (UniProt Q16644). To be noted: at 0.1 µM.
For test [17] the target is unchanged. To be noted: at 1 µM.
Test [18] concerns the target Serine/threonine-protein kinase MARK1 (Homo sapiens) (UniProt Q9P0L2). To be noted: at 0.1 µM.
The target is the same in test [19]. Conditions: at 1 µM.
Test [20] concerns the target MAP/microtubule affinity-regulating kinase 3 (Homo sapiens) (UniProt P27448). To be noted: at 0.1 µM.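 Note: mean percent inhibition of MARK3 kinase activity, measured within the GSK PKIS screening panel.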

MAP/microtubule affinity-regulating kinase 3 (Homo sapiens), sequence (P27448 whole entry, looked up): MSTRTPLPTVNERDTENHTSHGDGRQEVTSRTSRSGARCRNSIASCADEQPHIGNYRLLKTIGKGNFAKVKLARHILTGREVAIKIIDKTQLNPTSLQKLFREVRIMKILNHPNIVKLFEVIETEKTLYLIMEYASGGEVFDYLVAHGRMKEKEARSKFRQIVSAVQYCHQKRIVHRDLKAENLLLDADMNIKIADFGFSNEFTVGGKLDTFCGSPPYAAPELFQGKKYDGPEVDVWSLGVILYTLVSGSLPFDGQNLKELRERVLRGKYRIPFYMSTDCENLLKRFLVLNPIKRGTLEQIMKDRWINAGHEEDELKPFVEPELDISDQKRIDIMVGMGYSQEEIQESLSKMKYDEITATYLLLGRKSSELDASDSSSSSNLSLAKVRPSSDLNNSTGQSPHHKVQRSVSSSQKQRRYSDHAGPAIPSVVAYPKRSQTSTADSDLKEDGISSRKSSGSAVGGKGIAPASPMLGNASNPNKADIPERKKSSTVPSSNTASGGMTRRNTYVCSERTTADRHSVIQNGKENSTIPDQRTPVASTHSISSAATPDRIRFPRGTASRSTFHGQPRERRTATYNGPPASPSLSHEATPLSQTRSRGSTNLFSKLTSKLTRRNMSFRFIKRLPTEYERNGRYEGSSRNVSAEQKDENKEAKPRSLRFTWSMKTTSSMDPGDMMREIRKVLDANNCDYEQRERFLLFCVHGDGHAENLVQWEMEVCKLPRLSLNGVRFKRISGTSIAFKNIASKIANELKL
Calcium/calmodulin-dependent protein kinase type II subunit delta (Homo sapiens), sequence (Q13557 whole entry): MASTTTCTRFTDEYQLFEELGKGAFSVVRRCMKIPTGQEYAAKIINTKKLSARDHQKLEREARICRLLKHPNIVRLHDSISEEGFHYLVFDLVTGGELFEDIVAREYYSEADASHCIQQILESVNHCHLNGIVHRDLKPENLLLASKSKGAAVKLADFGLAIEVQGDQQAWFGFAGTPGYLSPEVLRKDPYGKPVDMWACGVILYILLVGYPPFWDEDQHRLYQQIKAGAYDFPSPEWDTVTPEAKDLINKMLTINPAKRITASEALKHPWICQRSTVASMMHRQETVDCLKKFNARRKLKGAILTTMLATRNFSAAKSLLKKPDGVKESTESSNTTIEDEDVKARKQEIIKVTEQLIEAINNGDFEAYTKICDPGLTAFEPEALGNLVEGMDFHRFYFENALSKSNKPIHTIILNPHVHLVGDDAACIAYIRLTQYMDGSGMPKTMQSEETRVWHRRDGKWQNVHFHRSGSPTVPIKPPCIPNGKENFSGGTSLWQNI
Calcium/calmodulin-dependent protein kinase type II subunit alpha (Homo sapiens), sequence (Q9UQM7 whole entry): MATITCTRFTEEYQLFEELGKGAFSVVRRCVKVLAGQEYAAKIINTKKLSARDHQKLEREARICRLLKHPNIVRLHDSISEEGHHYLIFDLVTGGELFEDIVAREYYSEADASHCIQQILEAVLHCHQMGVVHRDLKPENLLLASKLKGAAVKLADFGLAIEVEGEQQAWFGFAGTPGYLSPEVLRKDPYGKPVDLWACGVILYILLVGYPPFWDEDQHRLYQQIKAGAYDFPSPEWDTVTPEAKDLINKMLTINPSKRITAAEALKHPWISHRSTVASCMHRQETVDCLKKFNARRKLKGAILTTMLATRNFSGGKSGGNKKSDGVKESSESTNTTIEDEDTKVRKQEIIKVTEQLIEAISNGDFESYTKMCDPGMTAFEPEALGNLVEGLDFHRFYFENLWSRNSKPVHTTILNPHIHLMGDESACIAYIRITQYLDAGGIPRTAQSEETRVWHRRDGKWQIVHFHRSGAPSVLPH
Serine/threonine-protein kinase MARK1 (Homo sapiens), sequence (Q9P0L2 whole entry, looked up): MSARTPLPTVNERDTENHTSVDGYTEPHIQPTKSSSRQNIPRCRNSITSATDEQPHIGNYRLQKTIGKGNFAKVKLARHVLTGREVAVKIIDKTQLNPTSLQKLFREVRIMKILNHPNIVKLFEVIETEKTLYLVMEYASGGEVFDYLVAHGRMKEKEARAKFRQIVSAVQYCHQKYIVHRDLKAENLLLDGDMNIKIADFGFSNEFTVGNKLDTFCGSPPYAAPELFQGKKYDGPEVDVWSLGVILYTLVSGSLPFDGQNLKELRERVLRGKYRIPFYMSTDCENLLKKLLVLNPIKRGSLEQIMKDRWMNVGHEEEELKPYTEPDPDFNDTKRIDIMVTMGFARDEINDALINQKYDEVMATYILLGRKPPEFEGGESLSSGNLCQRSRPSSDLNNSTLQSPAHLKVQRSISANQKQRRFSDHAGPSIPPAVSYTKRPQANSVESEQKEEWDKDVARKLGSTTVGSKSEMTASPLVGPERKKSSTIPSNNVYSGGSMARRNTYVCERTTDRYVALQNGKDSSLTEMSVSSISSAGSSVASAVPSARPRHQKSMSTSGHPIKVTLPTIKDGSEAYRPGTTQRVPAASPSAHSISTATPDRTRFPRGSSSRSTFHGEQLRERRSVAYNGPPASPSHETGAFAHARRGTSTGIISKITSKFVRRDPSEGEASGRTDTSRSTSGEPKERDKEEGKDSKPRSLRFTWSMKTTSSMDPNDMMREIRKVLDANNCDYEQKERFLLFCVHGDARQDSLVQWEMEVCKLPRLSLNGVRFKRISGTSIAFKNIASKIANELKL

As a reminder, the inhibition is the relative decrease from the control value, in per cent. Turning to `CS(=O)(=O)CCN(CC#N)Cc1ccc(-c2ccc3ncnc(Nc4ccc(OCc5cccc(F)c5)c(Cl)c4)c3c2)o1`, the inhibition in test [1] was -2.02%; in test [2], 1.25%; in [3], 2.48%; in test [4] it was -2.98%; in test [5], -0.45%; in test [6], 0.28%. Further, the inhibition was 2.55% in test [7]; 0.67% in test [8]; 1.7% in test [9]; -0.47% in test [10]; -1.52% in [11]; -4.32% in test [12]. Besides, the inhibition in test [13] is -2.59%; in test [14], 0.26%; in test [15], 0.64%; in test [16] it was 0.54%; in test [17], -0.02%; in test [18], 0.76%. In test [19], the inhibition was -0.29%.

Take `Nc1ncnc2occ(-c3ccc(NC(=O)Nc4cccc(C(F)(F)F)c4)cc3)c12`: the inhibition in test [1] was 1.03%; in [2], 3.02%; in test [3], 2.75%; in test [4], -0.91%; in [5] it was 4.17%; in [6], 6.67%. Moreover, the inhibition in test [7] amounted to 5.24%; in test [8], 3.95%; in test [9], 6.09%; in test [10], 8.33%; in [11], 4.16%; in test [12], 0.41%. The inhibition in test [13] was found to be 1.61%; in test [14] it was 3.79%; in test [15], 3.15%; in test [16] it was 9.11%; in test [17], 20.7%; in test [18] it was 3.95%. Moreover, the inhibition in test [19] is 8.44%; in [20] it was 3.75%.

For `O=C1NC(=O)C(c2cccc(Cl)c2)=C1Nc1ccc(O)c(Cl)c1`, the inhibition in [1] was determined as 6.43%; in test [2], 3.12%; in [3] it was 12%; in test [4] it was 1.98%; in [5] it was 4.94%; in test [6], 1.7%. In addition, the inhibition in test [7] was 4.63%; in test [8] it was 0.16%; in test [9] it was 2.07%; in [10], 1.29%; in [11] it was 2.13%; in [12], -0.44%. The inhibition in test [13] was -0.92%; in [14] it was 0.03%; in test [15], 0.04%; in test [16], -0.58%; in [17], 1.59%; in test [18], 2.1%. Besides, the inhibition in test [19] came out at 15.6%; in test [20] it was 5.22%.

With `CC(=O)Nc1cccc(C#Cc2cncnc2Nc2ccc(OCc3cccc(F)c3)c(Cl)c2)n1`, the inhibition is 1.27% in test [1]; -0.74% in test [2]; -2.74% in [3]; -4.11% in [4]; -7.03% in [5]; 7.14% in [6]. For the same molecule, the inhibition in [7] was 5.32%; in [8], 3.3%; in test [9], 4.37%; in test [10] it was 7.49%; in test [11] it was 7.63%; in [12] it was 5.73%. Further, the inhibition in test [13] was found to be 7.65%; in test [14] it was 2.15%; in test [15], 2.54%; in [16] it was 5.56%; in [17], 5.33%; in [18] it was 1.05%. Further, the inhibition in test [19] turned out to be 1.12%; in test [20], 0.78%.

For the molecule `CCn1c(-c2nonc2N)nc2cnc(Oc3cccc(NC(=O)c4ccc(OCCN5CCOCC5)cc4)c3)cc21`, the inhibition was 2.17% in test [1]; 1.77% in test [2]; 4% in [3]; 2.08% in test [4]; 2.49% in test [5]; -8.33% in [6]. The inhibition is 4.37% in test [7]; 3.15% in test [8]; 13.3% in [9]; -1.49% in test [10]; -1.31% in test [11]; 0.99% in test [12]. In addition, the inhibition in test [13] turned out to be 2.71%; in [14], 1.4%; in test [15], 0.54%; in test [16] it was 3.45%; in [17] it was 3.54%; in [18], 3.31%. Moreover, the inhibition in test [19] came out at 13.3%; in test [20] it was 0.46%.

As for `NC(=O)c1ccc(-c2nc(-c3ccccn3)c(-c3ccc4c(c3)OCO4)[nH]2)cc1`, the inhibition in test [1] is 3.33%; in test [2], 1.17%; in test [3], 1.87%; in test [4], 0.57%; in test [5], 0.4%; in test [6] it was -1.44%. Further, the inhibition in test [7] is 2.65%; in test [8], 1.07%; in [9], 1.89%; in [10] it was 2.4%; in test [11] it was 2.62%; in [12] it was -0.58%. In addition, the inhibition was -8.11% in [13]; 1.1% in test [14]; 0.74% in [15]; 3.61% in [16]; 5.05% in [17]; 1.86% in test [18]. In addition, the inhibition in test [19] was 3.27%; in test [20], 2.26%.

As to `NS(=O)(=O)c1ccc(N/N=C2\C(=O)Nc3ccc(C(=O)NCCc4c[nH]cn4)cc32)cc1`, the inhibition came out at 10.6% in test [1]; 8.76% in test [2]; 32.5% in test [3]; 0.01% in [4]; 0.46% in [5]; 4.59% in test [6]. Further, the inhibition in test [7] was 17.2%; in test [8], 4.59%; in test [9], 18.3%; in test [10], 4.26%; in [11] it was 12.4%; in test [12] it was 1.45%. The inhibition in [13] is 0.59%; in [14], 2.48%; in test [15], 2.03%; in test [16], 3.95%; in test [17], 3.57%; in test [18], 16%. In addition, the inhibition in [19] came out at 61.4%; in [20], 8.6%.

The values are drawn from ChEMBL document CHEMBL1961873, “Compounds: GSK PKIS; Assays: Nanosyn kinase panel” (2012).
